Results as given in the supplement of paper PMC10646978.
± gives the standard deviation.

What was measured:
Conditions in all cases: modulator concentration 10 µM
[1] = test system: RAW-Dual (murine macrophage reporter line); test: NF-kB reporter (SEAP) activity fold change vs agonist alone; higher = enhanced NF-kB activity
Outline: (§1)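 Compound reached 10 μM final in each well by pin transfer, onto RAW-Dual murine macrophage reporter cells seeded at 50 000 per well in 384-well plates. After 1 hour at 37 °C, the cells were stimulated overnight with a PRR agonist. SEAP in the supernatant was read with QUANTI-Blue at 620 nm absorbance for NF-κB, and Lucia luciferase was read with QUANTI-Luc luminescence for IRF. Each signal was turned into fold change against the mean agonist-only control on the same plate, and two replicate plates were averaged with propagated errors.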

[2] = test system: RAW-Dual (murine macrophage reporter line); test: IRF reporter (Lucia luciferase) activity fold change vs agonist alone; higher = enhanced IRF activity
Outline: as §1

[3] = test system: RAW-Dual (murine macrophage reporter line); test: viability score (confluency relative to resting cells, overnight) (fraction); higher = more viable, active = viable (0.7 or more)
Outline: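 Compound was added at a final 10 μM to RAW-Dual macrophages in 384-well plates and left overnight. Confluency was imaged with IncuCyte, and two masks were generated in IncuCyte software over all imaged wells. Each viability score is confluency relative to resting cells, and a compound met the cutoff only when both masks were above 70% of resting cells.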

[4] = agonist: CpG ODN 1826 0.5 ug/mL

Compound | NF-kB reporter [1, 4] | NF-kB reporter ([1]; agonist: LPS 0.1 ug/mL) | NF-kB reporter ([1]; agonist: MPLA […]) | IRF reporter ([2]; agonist: 3'3'-cGAMP 10 ug/mL) | IRF reporter ([2]; agonist: LPS 0.1 ug/mL) | IRF reporter ([2]; agonist: MPLA […]) | viability score [3]
COc1c(C)c2c(c(O)c1C/C=C(\C)CCC(=O)OCCN1CCOCC1)C(=O)OC2 | 0.66 ± 0.12 | 0.222 ± 0.02 | 0.517 ± 0.047 | 0.608 ± 0.049 | 1.28 ± 0.13 | 1.24 ± 0.13 | 0.813 (active)
COC1(CNC(=O)C2CCN(S(C)(=O)=O)CC2)CCSC1 (configuration not stated) | 0.879 ± 0.04 | 0.875 ± 0.076 | 1.07 ± 0.1 | 0.946 ± 0.074 | 1.08 ± 0.15 | 1.22 ± 0.34 | 0.97 (active)
O=C(C=Cc1cccnc1)c1cc2ccc1CCc1ccc(cc1)CC2 | 1.03 ± 0.058 | 0.76 ± 0.071 | 0.752 ± 0.05 | 0.639 ± 0.023 | 0.998 ± 0.063 | 1.03 ± 0.35 | 1.01 (active)
COc1ccc(CCNC(=O)NCc2nnc3n2CCC(C(F)(F)F)C3)cc1 (configuration not stated) | 0.951 ± 0.067 | 1.02 ± 0.088 | 0.947 ± 0.072 | 1.05 ± 0.072 | 1.17 ± 0.07 | 1.12 ± 0.23 | 1.01 (active)
Cc1oncc1C(=O)NCc1cc(C2CC2)n(C)n1 | 0.927 ± 0.087 | 0.954 ± 0.12 | 0.975 ± 0.065 | 0.946 ± 0.04 | 0.982 ± 0.072 | 0.921 ± 0.24 | 0.997 (active)
O=C(CN(c1cc(Cl)cc(Cl)c1)S(=O)(=O)c1ccccc1)N1CCCCCC1 | 1.06 ± 0.13 | 1.13 ± 0.1 | 1.13 ± 0.068 | 0.943 ± 0.14 | 0.991 ± 0.062 | 0.875 ± 0.057 | 0.996 (active)
Cc1cccc(C(=O)ON=C(c2ccncc2)c2ccc([N+](=O)[O-])cc2)c1 | 0.806 ± 0.07 | 0.838 ± 0.039 | 1.06 ± 0.099 | 1.03 ± 0.068 | 1.43 ± 0.083 | 1.61 ± 0.14 | 1 (active)
CC#CC(=O)N1CCC[C@H]1c1nc(-c2ccc(C(=O)Nc3ccccn3)cc2)c2c(N)nccn12 | 0.946 ± 0.24 | 1.03 ± 0.077 | 0.876 ± 0.068 | 0.575 ± 0.019 | 1.02 ± 0.11 | 1.03 ± 0.15 | 0.736 (active)
CCOc1ccc(-c2nc3c(c(C)nn3-c3ccccc3)c3cc(OC)c(OC)cc23)cc1 | 0.812 ± 0.063 | 0.934 ± 0.089 | 1.05 ± 0.095 | 0.948 ± 0.043 | 1.29 ± 0.075 | 1.48 ± 0.14 | 1 (active)
COc1ccc(-c2cc(CNC(=O)C3CCC3)no2)cc1 | 1.15 ± 0.075 | 1.02 ± 0.1 | 0.934 ± 0.034 | 0.877 ± 0.052 | 1.06 ± 0.086 | 0.986 ± 0.23 | 0.995 (active)
COc1ccc(C(=O)OCCCN2C(=O)c3ccccc3C2=O)cc1 | 0.926 ± 0.15 | 0.986 ± 0.093 | 0.916 ± 0.071 | 0.967 ± 0.036 | 1.26 ± 0.13 | 1.41 ± 0.2 | 1 (active)
O=C(CS(=O)Cc1ccco1)NC/C=C\COc1cc(CN2CCCCC2)ccn1 (configuration not stated) | 0.989 ± 0.16 | 1.02 ± 0.14 | 0.928 ± 0.052 | 0.897 ± 0.043 | 1.24 ± 0.3 | 1 ± 0.24 | 0.997 (active)
Brc1ccc(-c2nc(-c3ccccc3)cc(N3CCOCC3)n2)cc1 | 1.05 ± 0.089 | 1.01 ± 0.066 | 1.01 ± 0.039 | 0.961 ± 0.097 | 1.11 ± 0.1 | 1.09 ± 0.16 | 1 (active)
CCC(C)(Oc1ccc(C2(c3ccc(OC(C)(CC)C(=O)O)cc3)CCCCC2)cc1)C(=O)O (configuration not stated) | 1.14 ± 0.26 | 1.09 ± 0.39 | 0.919 ± 0.063 | 0.946 ± 0.037 | 1.29 ± 0.44 | 1.24 ± 0.093 | 0.986 (active)
O=C(O)CN1C(=O)c2cccc3cccc(c23)C1=O | 1.11 ± 0.083 | 0.935 ± 0.053 | 1.01 ± 0.039 | 0.934 ± 0.053 | 0.911 ± 0.14 | 0.956 ± 0.22 | 0.998 (active)
O=C(CN1CCN(c2ccccc2F)C1=O)N1CCCC(Oc2cnccn2)C1 (configuration not stated) | 0.831 ± 0.039 | 0.931 ± 0.075 | 1.08 ± 0.062 | 1.02 ± 0.053 | 1.26 ± 0.27 | 1.37 ± 0.47 | 0.965 (active)
COC(=O)C1=C(C)N(c2ccc(Br)cc2)C(=O)C1=Cc1ccc(O)cc1 | 1.12 ± 0.088 | 0.956 ± 0.1 | 0.93 ± 0.057 | 0.468 ± 0.035 | 1.31 ± 0.16 | 1.05 ± 0.065 | 1.01 (active)
COc1ccc(S(=O)(=O)NNc2ccc([N+](=O)[O-])cc2[N+](=O)[O-])cc1 | 1.21 ± 0.07 | 0.864 ± 0.059 | 0.777 ± 0.05 | 0.342 ± 0.025 | 1.22 ± 0.19 | 1.34 ± 0.14 | 0.962 (active)
COC(=O)C1=COC(OC2OC(CO)C(O)C(O)C2O)C2C1CC(O)C2C (configuration not stated) | 1.04 ± 0.081 | 0.974 ± 0.099 | 0.994 ± 0.033 | 0.976 ± 0.063 | 0.946 ± 0.13 | 0.951 ± 0.24 | 0.998 (active)
COc1ccc(Br)c(C(=O)N2CCCC2CS(=O)(=O)c2ccccc2)c1 (configuration not stated) | 0.982 ± 0.12 | 1.08 ± 0.085 | 0.957 ± 0.075 | 0.988 ± 0.051 | 0.984 ± 0.098 | 0.876 ± 0.11 | 1 (active)
O=C(CCn1cnc2ccccc2c1=O)NCC1CCCN1c1ccccc1 (configuration not stated) | 1.05 ± 0.054 | 1 ± 0.086 | 0.987 ± 0.046 | 0.983 ± 0.053 | 1.3 ± 0.086 | 1.2 ± 0.14 | 0.995 (active)
CCOC(=O)C1=C(COCCN)NC(C)=C(C(=O)OC)C1c1ccccc1Cl.O=S(=O)(O)c1ccccc1 (configuration not stated) | 0.921 ± 0.14 | 1.33 ± 0.18 | 3.73 ± 0.3 | 0.449 ± 0.058 | 1.55 ± 0.2 | 5.89 ± 1.2 | 0.0981 (inactive)
C#CCCCCCCCCCCCC(O)CC(O)COC(C)=O (configuration not stated) | 1.1 ± 0.34 | 1.06 ± 0.055 | 1.13 ± 0.083 | 0.832 ± 0.11 | 1.17 ± 0.19 | 1.41 ± 0.19 | 1 (active)
COC(=O)CCc1ccc(OCC(O)CNC(C)C)cc1 (configuration not stated) [Prestw-1137] | 1.06 ± 0.087 | 1.06 ± 0.084 | 1.02 ± 0.081 | 0.951 ± 0.043 | 0.911 ± 0.067 | 0.827 ± 0.11 | 1 (active)
N#CCCC1(CCC#N)S(=O)(=O)CC(c2ccc(Cl)cc2)CS1(=O)=O | 0.67 ± 0.04 | 0.909 ± 0.056 | 0.623 ± 0.05 | 0.915 ± 0.031 | 1.26 ± 0.087 | 1.04 ± 0.091 | 0.97 (active)
O=C(NCCn1nc(-c2ccccn2)c2c1CCCC2)c1c(F)cccc1Cl | 1.12 ± 0.062 | 1.19 ± 0.12 | 0.921 ± 0.043 | 0.975 ± 0.049 | 1.1 ± 0.068 | 1.2 ± 0.26 | 1 (active)
